Where “and” joins values, the source holds several entries; their conditions need not be identical. Identical values can stand only once. Hit rate of the full screen: of about 5,500 compounds, about 2,000 (36%) were called active. Roughly 18% stayed inconclusive and do not appear here. Rule as the data show it: active = normalized growth mostly below about 0.91 (no sharp cut-off); inconclusive = no clear call, values can overlap the other calls; inactive = mostly above about 0.92. Some of the results follow.
Assay: chemical genetic growth profiling, strain panel (AID 1159580);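 also: tested at 20 µM; growth read once vehicle control cultures reached saturation at 30 °C; 1 = growth at the plate median or of vehicle wells; lower values mean less growth of the strain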
Conditions: S. cerevisiae deletion strains, growth OD

Measured: normalized growth

COc1ccc2c3c1O[C@H]1C[C@@H](O)C=C[C@@]31CCN(C)C2
inactive: locus YAL013W, strain DEP1, hits give low values 1.01 | locus YAL021C, strain ccr4, hits give low values 1.02 | locus YAL026C, strain drs2, hits give low values 0.993 | locus YAL030W, strain snc1, hits give low values 0.984 | locus YBL061C, strain skt5, hits give low values 0.994 | locus YBR009C, strain hhf1, hits give low values 1.01 | locus YBR021W, strain FUR4, hits give low values 0.999 | locus YBR023C, strain chs3, hits give low values 0.992 | locus YBR171W, strain sec66, hits give low values 1.01 | locus YBR229C, strain ROT2, hits give low values 1 | locus YBR231C, strain swc5, hits give low values 0.984 | locus YBR279W, strain paf1, hits give low values 0.992 | locus YCL011C, strain gbp2, hits give low values 0.998 | locus YCL016C, strain dcc1, hits give low values 0.999 | locus YCL029C, strain bik1, hits give low values 1.02 | locus YCL061C, strain MRC1, hits give low values 1.02 | locus YCL069W, strain vba3, hits give low values 1 | locus YCR088W, strain abp1, hits give low values 1 | locus YDL005C, strain med2, hits give low values 0.995 | locus YDL035C, strain GPR1, hits give low values 1.01 | locus YDL040C, strain nat1, hits give low values 1 | locus YDL074C, strain BRE1, hits give low values 1 | locus YDL101C, strain DUN1, hits give low values 0.996 | locus YDL134C, strain PPH21, hits give low values 1.01 | locus YDL185W, strain tfp1, hits give low values 1.02 | locus YDL192W, strain arf1, hits give low values 1.01 | locus YDR001C, strain nth1, hits give low values 0.998 | locus YDR069C, strain doa4, hits give low values 0.997 | locus YDR101C, strain arx1, hits give low values 1.01 | locus YDR137W, strain rgp1, hits give low values 1.03 | locus YDR150W, strain NUM1, hits give low values 1.01 | locus YDR159W, strain sac3, hits give low values 0.935 | locus YDR162C, strain NBP2, hits give low values 0.97 | locus YDR195W, strain ref2 0.946 | locus YDR297W, strain sur2, hits give low values 1.01 | locus YDR318W, strain mcm21, hits give low values 1.05 | locus YDR334W, strain swr1, hits give low values 0.994 | locus YDR335W, strain msn5, hits give low values 1.02 | locus YDR388W, hits give low values 1.01 | locus YDR392W, strain spt3, hits give low values 1.05 | locus YDR502C, strain sam2, hits give low values 1.01 | locus YEL003W, strain gim4, hits give low values 0.985 | locus YEL037C, strain rad23, hits give low values 1 | locus YEL061C, strain CIN8 (second series), hits give low values 1.01 | locus YEL061C, strain CIN8, hits give low values 1.01 | locus YER015W, strain faa2, hits give low values 0.993 | locus YER016W, strain bim1, hits give low values 1.01 | locus YER110C, hits give low values 1.02 | locus YER111C, strain swi4, hits give low values 0.997 | locus YER155C, strain BEM2 (second series), hits give low values 1.01 | locus YER155C, strain BEM2, hits give low values 0.998 | locus YER167W, strain BCK2, hits give low values 1.03 | locus YFR010W, strain ubp6, hits give low values 0.986 | locus YGL078C, strain dbp3, hits give low values 0.992 | locus YGL086W, strain mad1, hits give low values 1.04 | locus YGL167C, strain pmr1, hits give low values 0.997 | locus YGL173C, strain kem1, hits give low values 0.997 | locus YGL227W, strain vid30, hits give low values 0.997 | locus YGL240W, strain doc1, hits give low values 0.999 | locus YGL248W, strain PDE1, hits give low values 1.01 | locus YGL253W, strain hxk2, hits give low values 1.01 | locus YGR078C, strain PAC10, hits give low values 0.981 | locus YGR135W, strain pre9, hits give low values 1 | locus YGR229C, strain SMI1, hits give low values 0.981 | locus YGR252W, strain gcn5, hits give low values 1.08 | locus YHR013C, strain ard1, hits give low values 1.01 | locus YHR027C, strain rpn1, hits give low values 1 | locus YHR030C, strain SLT2, hits give low values 1.01 and 0.985 | locus YHR079C, strain IRE1 (second series), hits give low values 1.02 | locus YHR079C, strain IRE1, hits give low values 0.989 | locus YHR094C, strain hxt1, hits give low values 1.01 | locus YHR129C, strain ARP1, hits give low values 1.01 | locus YHR142W, strain chs7, hits give low values 0.982 | locus YHR200W, strain rpn10, hits give low values 1.02 | locus YIL066C, strain RNR3, hits give low values 1.01 | locus YIL073C, strain SPO22, hits give low values 1.04 | locus YIL125W, strain kgd1, hits give low values 1.01 | locus YIR030C, strain dcg1, hits give low values 1.02 | locus YJL092W, strain hpr5, hits give low values 1 | locus YJL095W, strain BCK1 (second series), hits give low values 1.01 | locus YJL095W, strain BCK1, hits give low values 1.01 and 0.995 | locus YJL115W, strain asf1, hits give low values 1.01 | locus YJL129C, strain trk1, hits give low values 0.983 | locus YJL134W, strain LCB3, hits give low values 1.01 | locus YJL154C, strain vps35, hits give low values 1.01 | locus YJL164C, strain tpk1, hits give low values 1 | locus YJL166W, strain qcr8, hits give low values 1.01 | locus YJL168C, strain set2, hits give low values 1.01 | locus YJL187C, strain SWE1 (second series), hits give low values 1 | locus YJR043C, strain POL32, hits give low values 1.03 | locus YJR066W, strain TOR1, hits give low values 0.935

Reference: PubChem BioAssay AID1159580 (chemical genetic matrix, 2015)
